# Screens (PubChem)
# GCN5L2 inh-1 = inhibitors of human GCN5L2 histone acetyltransferase; GCN5L2 HAT assay, ThioGlo1 CoA-SH fluorescence; actives 0.21% (n = 390,000); Potency, µM (titrated, usually from 58.9 µM), inactives show at the highest dose activity change, negative = inhibition, actives largely listed as inhibitors; AID 504327; Q92830; note: potency is the fitted concentration of half-maximal effect; % is set by controls: 0 for no effect and ±100 for the full control effect
#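 Preincubate 20nM GCN5L2 with compound 15 min, RT → add 50uM ThioGlo1 + 75uM H3(1-25) + 70uM acetyl-CoA → read fluorescence 0 and 20 min. Primary qHTS; fluorescent artifacts likely.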
# RGS4 inhibitor = human RGS4 inhibition. P49798. Transcreener GDP fluorescence polarization, RGS4-accelerated GTP hydrolysis. Potency, µM (titrated, usually from 114 µM), inactives show at the highest dose activity change, negative = inhibition, actives largely listed as inhibitors. actives 0.039% (n = 390,000); note: potency is the fitted concentration of half-maximal effect; % is set by controls: 0 for no effect and ±100 for the full control effect; nearly all actives have a fitted effect of over 75% in size
#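 MLSMR compounds (23 nl, pin-transferred) preincubated 10 min at room temperature with a 500nM (2x) first reagent, then RGS4 at 900nM (2x) plus Transcreener GDP mix added; fluorescence polarization (620/688 nm) read before and after 90 min at 30 °C.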
# TDP1 block = inhibitors of human tyrosyl-DNA phosphodiesterase TDP1; Q9NUW8; recombinant TDP1, AlphaScreen DNA substrate cleavage; Potency, µM (highest dose often 130 µM), for inactives: at the highest dose activity change, negative = inhibition, hits mostly inhibitors; actives 0.28% (n = 350,000); AID 485290; note: potency is the fitted concentration of half-maximal effect; % is set by controls: 0 for no effect and ±100 for the full control effect; nearly all actives have a fitted effect of over 40% in size
#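 E. coli-derived human Tdp1, 1 nM final. Cpd preinc 15 min RT; substrate 15 nM final, 5 min RT; AS bead mix 10 ug/ml final, 10 min RT. Signal loss = tyrosine-FITC cleavage. No-enzyme wells = max signal.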
# RECQ1 helicase = RECQ1 (human) helicase inhibition; P46063; RECQ1 DNA unwinding, red fluorescence kinetic read; Potency, µM (highest dose often 57.3 µM), for inactives: at the top dose activity, negative = inhibition, most hits filed as inhibitors; actives 0.54% (n = 240,000); AID 2549;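 note: potency is the fitted concentration of half-maximal effect; plate controls were vehicle for no effect and no enzyme for full effect; nearly all actives have a fitted effect of over 30% in size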
#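 RECQ1T1 50 nM; forked duplex (20 bp + 30-nt ss tails) 200 nM, ATP 2 mM final; pH 8.0, 2 mM MgCl2, 2.5 ug/ml poly(dI-dC); 15 min compound preincubation; discontinuous kinetic read over 2 h at RT.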
# APEX1 inh = inhibitors of human APE1 endonuclease; actives 0.35% (n = 350,000); P27695; recombinant APE1, TAMRA/BHQ-2 abasic DNA cleavage fluorescence; AID 2517; Potency, µM (series often up to 65.8 µM), without a hit: top-dose activity change, negative = inhibition, actives largely listed as inhibitors;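 note: potency is the fitted concentration of half-maximal effect; plate controls were vehicle for no effect and reference inhibitor for full effect; nearly all actives have a fitted effect of over 55% in size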
#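 0.75 nM APE1 + cpd, 15 min RT; start w/ 50 nM TAMRA/BHQ-2 THF-abasic dsDNA; kinetic fluor 525/598 nm ×3 reads @60 s; Δ(read3−read1); normalized to DMSO and NSC13755 control wells.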
# BLM helicase inh = blocks DNA unwinding by human BLM helicase; Potency, µM (titrated, usually from 56.1 µM), for the others: at the highest dose activity change, negative = inhibition, usual class: inhibitors; AID 2528; P54132; actives 0.2% (n = 350,000); recombinant BLM DNA unwinding, fluorescence dequenching;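 note: potency is the fitted concentration of half-maximal effect; plate controls were vehicle for no effect and no enzyme for full effect; nearly all actives have a fitted effect of over 35% in size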
# Target sequence (P54132 whole entry, looked up): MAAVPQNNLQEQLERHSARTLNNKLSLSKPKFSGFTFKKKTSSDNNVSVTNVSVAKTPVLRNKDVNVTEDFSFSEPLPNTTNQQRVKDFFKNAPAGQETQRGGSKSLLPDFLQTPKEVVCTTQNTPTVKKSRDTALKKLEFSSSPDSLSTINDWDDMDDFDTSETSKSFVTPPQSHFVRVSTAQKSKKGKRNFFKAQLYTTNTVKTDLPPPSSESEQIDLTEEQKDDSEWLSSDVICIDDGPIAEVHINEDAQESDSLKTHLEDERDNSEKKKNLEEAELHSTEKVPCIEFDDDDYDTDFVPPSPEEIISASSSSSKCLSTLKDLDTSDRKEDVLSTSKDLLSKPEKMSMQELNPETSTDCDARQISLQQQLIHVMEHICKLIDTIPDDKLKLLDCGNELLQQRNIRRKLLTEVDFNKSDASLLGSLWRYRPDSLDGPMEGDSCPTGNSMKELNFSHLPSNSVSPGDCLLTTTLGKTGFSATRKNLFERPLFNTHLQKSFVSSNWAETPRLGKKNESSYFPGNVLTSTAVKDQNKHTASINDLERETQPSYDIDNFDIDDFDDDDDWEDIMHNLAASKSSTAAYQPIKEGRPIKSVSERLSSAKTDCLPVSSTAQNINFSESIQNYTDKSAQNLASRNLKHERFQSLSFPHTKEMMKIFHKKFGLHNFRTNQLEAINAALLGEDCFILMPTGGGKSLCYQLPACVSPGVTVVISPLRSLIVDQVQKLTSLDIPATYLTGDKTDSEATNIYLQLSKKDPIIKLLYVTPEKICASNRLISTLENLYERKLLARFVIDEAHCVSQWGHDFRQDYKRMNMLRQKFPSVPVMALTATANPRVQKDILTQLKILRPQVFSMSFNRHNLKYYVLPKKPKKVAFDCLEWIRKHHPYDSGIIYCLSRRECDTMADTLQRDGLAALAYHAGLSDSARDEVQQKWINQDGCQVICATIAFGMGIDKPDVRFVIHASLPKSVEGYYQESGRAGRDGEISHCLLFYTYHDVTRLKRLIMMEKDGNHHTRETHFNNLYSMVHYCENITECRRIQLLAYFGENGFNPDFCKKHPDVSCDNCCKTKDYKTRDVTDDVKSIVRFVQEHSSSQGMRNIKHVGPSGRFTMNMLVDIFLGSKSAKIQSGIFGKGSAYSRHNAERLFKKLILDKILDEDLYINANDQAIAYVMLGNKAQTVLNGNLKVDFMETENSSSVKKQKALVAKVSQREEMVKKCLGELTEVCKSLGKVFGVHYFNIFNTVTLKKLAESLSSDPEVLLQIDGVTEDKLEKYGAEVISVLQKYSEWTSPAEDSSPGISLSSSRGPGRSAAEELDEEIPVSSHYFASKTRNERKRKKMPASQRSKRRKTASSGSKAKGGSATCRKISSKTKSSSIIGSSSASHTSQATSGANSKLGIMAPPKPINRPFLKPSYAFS
# GCN5L2 inh-2 = human KAT2A HAT inhibition, hit confirmation. Potency, µM, most hits filed as inhibitors. AID 588347. actives 70% (n = 140). GCN5L2 HAT, ThioGlo1 CoA fluorescence, 20 min. shares compounds with GCN5L2 inh-1
# * hit, by the source's call; i = inactive; ? = inconclusive; . = not tested or not shown; [ ] = remark or other dose. Hits are enriched below; roughly 0.87% of the tested compounds scored in any of these assays. Calls come from the whole dose curve; as a rule, active = well fitted curve in the direction sought with a large enough effect; inconclusive = small, poorly fitted or top-dose-only effect, or another doubt; inactive = no such curve, though single readings can be large; an effect the other way counts as inactive or inconclusive.
SMILES,GCN5L2 inh-1,RGS4 inhibitor,TDP1 block,RECQ1 helicase,APEX1 inh,BLM helicase inh,GCN5L2 inh-2
CCOc1ccccc1N1C(=O)c2ccccc2N/C1=C\N1CCN(C(=O)c2ccco2)CC1,.,-20.4%,0.9%,.,.,.,.
O=S(=O)(c1ccc2ccccc2c1)N1CCOCC1,-2.7%,7.8%,-0.5%,.,29.5%,0.0%,.
O=C(CN1C(=O)/C(=C2/SC(=S)N(CCS(=O)(=O)O)C2=O)c2ccccc21)Nc1cccc(C(F)(F)F)c1,28.2µM*,?,.,.,?,.,?
Cc1nnc(CN(C)c2ncnc3ccc(-c4ccc5c(c4)OCO5)cc23)o1,.,.,-2.1%,.,.,.,.
CC(C)CCN1C(=O)c2ccc(C(=O)Nc3ccc(Br)cc3C(=O)O)cc2C1=O,35.5µM*,-8.4%,3.1%,.,-24.3%,-29.3%,20.4*
O=C1CCc2cc(S(=O)(=O)Nc3cc(F)cc(Cl)c3)c(F)cc2N1,.,.,-0.7%,.,.,.,.
c1ccc2sc(SN3CCOCC3)nc2c1,?,?,6.9%,i,0.6%,-0.6%,14.5*
NS(=O)(=O)c1ccc(-c2ccc(C=C3C(=O)c4ccccc4C3=O)o2)cc1,1.9%,-14.1%,.,.,32.9%,-3.1%,.
O=C(Nc1cccc(C(F)(F)F)c1)c1ccc2nc(-c3ccco3)c(-c3ccco3)nc2c1,?,?,-4.9%,i,14.0%,?,18.2*
CC(C)(C)c1ccc(OCC(=O)Nc2ccc(C(=O)Nc3ccccc3C(=O)O)cc2)cc1,31.6µM*,?,-9.3%,.,-6.2%,-5.7%,22.9*
O=C(CN1C(=O)/C(=C2\SC(=S)N(CCS(=O)(=O)O)C2=O)c2ccccc21)Nc1cccc(Br)c1,20µM*,?,.,.,6.7µM*,-14.9%,11.5*
O=C(O)c1ccc2nc(-c3ccco3)c(-c3ccco3)nc2c1,-17.3%,-35.3%,-10.8%,-13.9%,?,-1.1%,.
NC(=O)C1CCN(c2nc(-c3cccc4ccccc34)cs2)CC1,.,.,.,.,-16.3%,.,.
C=CCn1c(SCC(=O)Nc2cc(Cl)ccc2C(=O)O)nc2sc(C)c(C)c2c1=O,31.6µM*,?,0.1%,.,-5.4%,.,?
CCOc1ccc(S(=O)(=O)N2CCN(c3nc(-c4ccccc4)nc4ccccc34)CC2)cc1,.,29.7%,-0.3%,.,.,.,.
O=C(Nc1ccc(O)c(-c2nc3ccccc3o2)c1)C1(c2ccc(Cl)cc2)CCCC1,?,-19.5%,3.0%,-0.1%,4.3%,-8.3%,14.5*
CC(=O)O[C@@H]1CC[C@@]2(C)[C@H](C1)[C@H](OC(C)=O)C[C@@H]1[C@@H]2C[C@H]2[C@@H]3CN4C[C@H](C)CC[C@H]4[C@H](C)[C@H]3CC[C@@]12O,-6.0%,.,4.9%,-14.2%,-3.6%,1.8%,.
CCCC(=O)Nc1ccc(-c2cn3cccnc3n2)cc1,31.6µM*,-7.0%,.,.,4.4%,-0.8%,20.4*
CCC(CC)C1C(C#N)=C(N)Oc2cc(C)oc(=O)c21 (stereo not drawn),-3.3%,-10.3%,1.5%,-11.3%,16.7%,-5.2%,.
CC1CCc2c(sc(NC(=O)c3ccco3)c2C(=O)O)C1 (stereo not drawn),-8.2%,15.4%,-15.1%,.,85.8%,-0.8%,.
Cc1nc2nc(-c3cccs3)cn2nc1C,?,-25.5%[56.9 µM],4.2%,i,2.0%,-1.5%,36.3*
CC(=O)Nc1ccc(/C=C/C(=O)c2ccc(-n3nncc3-c3ccccc3)cc2)cc1,.,-43.9%,3.8%,.,.,.,.
